The panel holds about 79,000 compounds, 15% with a hit somewhere; the sample as a whole holds those more often. Active and inactive are the calls of the source. Rule as the data show it: active = growth inhibition above about 70%; inactive = the rest.
Key:
[1] = NCI Yeast Anticancer Drug Screen. Data for the rad50 strain (AID 155);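 also: 0% = growth of vehicle-only cultures of the same strain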; settings: S. cerevisiae rad50 strain growth inhibition; at 50.0 µM; stronger effect = higher value
In short: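 Yeast carrying a defined DNA repair defect were exposed to test compounds, and growth was compared with vehicle-treated controls to give percent inhibition.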

[2] = NCI Yeast Anticancer Drug Screen. Data for the mec2-1 strain (AID 157); settings: S. cerevisiae mec2-1 strain, at 50.0 µM, stronger effect = higher value
In short: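 Cells of the genetically defined mec2-1 yeast strain are incubated with test compound. Inhibition of growth is calculated against vehicle-treated controls.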

[3] = NCI Yeast Anticancer Drug Screen. Data for the sgs1 mgt1 strain (AID 161);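 also: 0% = growth of cultures given vehicle only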; settings: S. cerevisiae sgs1 mgt1 strain, at 50.0 µM, stronger effect = higher value
In short: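 Mutant yeast exposed to compound; growth scored against vehicle-only wells.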

[4] = NCI Yeast Anticancer Drug Screen. Data for the cln2 rad14 strain (AID 165);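 also: 0% = growth equal to vehicle treated cultures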; settings: S. cerevisiae cln2 rad14 strain, at 50.0 µM, stronger effect = higher value
In short: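 The screen exposed genetically defined yeast (cln2 rad14) to test compounds and scored growth inhibition relative to vehicle-treated controls.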

[5] = NCI Yeast Anticancer Drug Screen. Data for the bub3 strain (AID 167); settings: S. cerevisiae bub3 mutant strain, at 50.0 µM, stronger effect = higher value
In short: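 Compounds were applied to a genetically altered yeast strain carrying a cell-cycle control defect. Growth inhibition was scored against vehicle-treated controls.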

[6] = NCI Yeast Anticancer Drug Screen. Data for the mlh1 rad18 strain (AID 175); settings: S. cerevisiae mlh1 rad18 strain growth inhibition; at 50.0 µM; stronger effect = higher value
In short: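 Compound-treated yeast growth, normalised to vehicle controls. Strain bears defined DNA repair mutations.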

Measured: growth inhibition

O=c1c2cnc3c4cccnc4ccc3c2[nH]n1-c1ccccc1
inactive: [1] -22.6% | [2] 8.15% | [3] 14.2% | [4] -15.4% | [5] -9.85% | [6] -2.8%

COC(OC)C1CC=CCCC1C(=O)O (centres undefined)
inactive: [1] 17.1% | [2] 16.8% | [3] 11.7% | [4] -0.4% | [5] 14.2% | [6] -8.65%

Cc1cccc(OC(=O)Oc2cccc(C)c2)c1
inactive: [1] -5.75% | [2] -9.25% | [3] -4.35% | [4] -15.7% | [5] 20.6% | [6] 31.1%

Cc1ccccc1NC(=O)c1ccccc1
inactive: [1] 1.35% | [2] 2.3% | [3] -5.6% | [4] -14.7% | [5] 5.85% | [6] 3.1%

COC(=O)C(C(=O)OC)C(c1cccc([N+](=O)[O-])c1)C(N)c1ccccc1 (centres undefined)
inactive: [1] 15.3% | [2] -8.95% | [3] -0.5% | [4] 28.2% | [5] 32.1% | [6] 56.4%

CC(=O)c1ccc(OC(=O)Nc2ccc(C)cc2)cc1
inactive: [1] -2.25% | [2] 27.3% | [3] 17.8% | [4] -6.2% | [5] 26.5% | [6] 15.6%

CSc1nc(N)c(NS(=O)(=O)c2ccc(NC(C)=O)cc2)c(=O)[nH]1
inactive: [1] 5.85% | [2] 1.8% | [3] 9.05% | [4] -12.7% | [5] 2.45% | [6] 15.4%

O=C(Oc1ccc([N+](=O)[O-])cc1)C(CSC(c1ccccc1)(c1ccccc1)c1ccccc1)NC(c1ccccc1)(c1ccccc1)c1ccccc1 (centres undefined)
inactive: [1] -3.05% | [2] 20.9% | [3] 6.5% | [4] -19.8% | [5] -3.6% | [6] 23.9%

Cc1nn(-c2ccccc2)nc1C(=O)Nc1ccc2[nH]ncc2c1
inactive: [1] -39.2% | [2] -48.1% | [3] -8.95% | [4] -15.8% | [5] -22.9% | [6] -24.6%

COC1=C(N)C(=O)c2nc(C)ccc2C1=O
inactive: [1] 45.8% | [2] 44.4% | [3] 55.5% | [4] -3.9% | [5] 56.9% | [6] 66.5%

NC(=O)c1ccncc1
inactive: [1] -5% | [2] -7.3% | [3] -13.1% | [4] 5.35% | [5] -1.05% | [6] -6%

Cc1ccc(NC(=O)NCCCCCCNC(=O)Nc2ccc(C)cc2)cc1
inactive: [1] -7.05% | [2] -13% | [3] -7.95% | [4] -9.05% | [5] -14.4% | [6] -17.9%

COc1ccc(CCNC(=O)CC(C)=O)cc1
inactive: [1] -49.2% | [2] -40.5% | [3] -42.3% | [4] 11.4% | [5] -38% | [6] -41.8%

CCN(CC)CCC(=O)c1ccc(Oc2ccc(Cl)cc2)cc1
active: [1] 96.8% | [2] 83.8% | [3] 99% | [4] 80.2% | [5] 98.9% | [6] 99.2%

O=C1c2ccccc2C(=O)N1c1ccc(C(F)(F)F)cc1[N+](=O)[O-]
inactive: [1] -1.25% | [2] 16.2% | [3] 19.7% | [4] -15.8% | [5] 14.5% | [6] 7.2%

CCCCCC1(C)OCC(c2ccccc2)O1 (centres undefined)
inactive: [1] -12.8% | [2] -9.45% | [3] -21% | [4] -47% | [5] -13.3% | [6] 21.1%

O=C(O)C1[N-]CCNC1C(=O)O.[O]=[V][OH] (centres undefined)
inactive: [1] -10.7% | [2] -2.4% | [3] -4.6% | [4] -16.9% | [5] -2.25% | [6] -5.05%

CCCCS(=O)(=O)CCC(N)P(=O)(O)O (centres undefined)
inactive: [1] -26.9% | [2] -77.8% | [3] -43.2% | [4] -33.8% | [5] -6.15% | [6] -36.9%

COc1ccc(C(C#N)CC(=O)c2ccccc2)cc1 (centres undefined)
inactive: [1] 6.4% | [2] 10.9% | [3] 0.95% | [4] 4.45% | [5] -2.6% | [6] -8.35%

NC(=O)c1cccnc1
inactive: [1] 15.1% | [2] -41.4% | [3] 5.1% | [4] -27.2% | [5] -12.9% | [6] 9.95%

N#Cc1[nH]c(=S)[nH]c1N
inactive: [1] 4.1% | [2] -7.85% | [3] 2.6% | [4] 6.05% | [5] 11.8% | [6] -40.8%

COC(=O)C1(F)C(=O)NC(=O)NC1OC (centres undefined)
inactive: [1] 35.5% | [2] 16.6% | [3] 56.4% | [4] 10.3% | [5] 11.7% | [6] 31%

COC(=O)[C@]1(C)CCC[C@@]2(C)C1CC[C@@]13C=C(C(C)C)[C@@H](CC1=O)CC23 (some centres undefined)
inactive: [1] 10.7% | [2] 4.7% | [3] -1.7% | [4] 32.7% | [5] 26.4% | [6] 19.1%

CN(CC(=O)O)c1ccc([N+](=O)[O-])cc1[N+](=O)[O-]
inactive: [1] 8.75% | [2] 8.55% | [3] 10.4% | [4] 52.9% | [5] 26.4% | [6] -1.15%

CCOC(=O)c1ccc(Nc2cnc3ccc(C(F)(F)F)cc3n2)cc1
inactive: [1] 14.4% | [2] -2.35% | [3] 24.9% | [4] 14.9% | [5] 30.9% | [6] -32.8%

CC(C)C(=O)N(C(C)C)C(C)C
inactive: [1] 25.2% | [2] 12.5% | [3] 8.5% | [4] -21.6% | [5] -0.55% | [6] 38%

O=c1[nH]c(SCc2ccco2)nc2ccccc12
inactive: [1] 0.05% | [2] 12.7% | [3] 6.3% | [4] -23.7% | [5] 1.8% | [6] -1.75%

O/N=C(/C(=N\O)c1ccco1)c1ccco1
inactive: [1] -26.1% | [2] -46.5% | [3] -13.8% | [4] 2.45% | [5] -24.1% | [6] -8.3%

CCC1(CC)C(=O)C(CC)(CC)C1=O
inactive: [1] 44.5% | [2] 28.1% | [3] 38% | [4] 20.9% | [5] 39.1% | [6] 6.55%

CCCCC1(CCO)C(=O)N=C(N)NC1=O (centres undefined)
inactive: [1] -15% | [2] -3.85% | [3] -8.05% | [4] -22.9% | [5] -5.6% | [6] -15.8%

CCC(=O)Oc1ccc(Cl)cc1C
inactive: [1] -0.3% | [2] 7.7% | [3] 1.75% | [4] 5.55% | [5] 1.75% | [6] -13.3%

O=[N+]([O-])C[C@@]12O[C@]3(O)C4C5CC(C6C5C3C61)C42 (some centres undefined)
inactive: [1] 6.35% | [2] 10.5% | [3] 15.3% | [4] 2.7% | [5] 1.2% | [6] 8.05%

OC1CCCN(CCNN2CCCC2)C1 (centres undefined)
inactive: [1] 17.9% | [2] 9.65% | [3] 15.4% | [4] 31.1% | [5] 2.35% | [6] 15.3%

CC1(C)CC2CC(CC(C)(C)C2=O)C1=O
inactive: [1] -8.65% | [2] -11% | [3] -0.7% | [4] 5.05% | [5] 7.9% | [6] -1.75%

O=[N+]([O-])c1ccc(S(=O)(=O)n2cccc2)cc1
inactive: [1] 0.9% | [2] 8.8% | [3] -8.05% | [4] -20.9% | [5] 3.6% | [6] -19.8%

CNC(=O)n1cnc(N)n1 (tested in a mixture with another compound)
inactive: [1] -13.2% | [2] 8.2% | [3] 16.7% | [4] -25.3% | [5] -10.9% | [6] 13%

C[s+]1c2ccccc2c2ccccc21
inactive: [1] -65.8% | [2] -46.4% | [3] -32.9% | [4] -22.6% | [5] -13.2% | [6] -49.8%

[N-]=[N+]=NC(=O)C1C(c2ccccc2)=C1c1ccccc1
inactive: [1] 45.5% | [2] 6.8% | [3] -0.2% | [4] 23.7% | [5] 27.8% | [6] -10.2%

O=C(Nc1ccc([N+](=O)[O-])cc1)N1CCOCC1
inactive: [1] 4.8% | [2] -17.8% | [3] 21.5% | [4] -1.25% | [5] 25.2% | [6] 15.2%
